Screening results as filed in PubChem BioAssay.
Mtb betalactam: beta-lactam sensitization of Mtb H37Rv. M. tuberculosis H37Rv growth with meropenem, percent inhibition. inhibition, % at 25 µM. actives 0.27% (n = 330,000). AID 434955; call rule not given here;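 further: growth measured after seven days incubation then overnight dye step; 0% = bacteria only wells and 100% = bacteria with antibiotic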
Rv3671c protease: Rv3671c (M. tuberculosis) protease inhibition | AID 2606 | actives 0.048% (n = 320,000) | inhibition, % at 5.96 µM | P9WHR9; in the data active means inhibition above about 38%;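 further: extracellular domain of Rv3671c used as enzyme; 0% = enzyme with DMSO and 100% = no enzyme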
Target sequence (P9WHR9 whole entry, looked up, the tested form may be a part): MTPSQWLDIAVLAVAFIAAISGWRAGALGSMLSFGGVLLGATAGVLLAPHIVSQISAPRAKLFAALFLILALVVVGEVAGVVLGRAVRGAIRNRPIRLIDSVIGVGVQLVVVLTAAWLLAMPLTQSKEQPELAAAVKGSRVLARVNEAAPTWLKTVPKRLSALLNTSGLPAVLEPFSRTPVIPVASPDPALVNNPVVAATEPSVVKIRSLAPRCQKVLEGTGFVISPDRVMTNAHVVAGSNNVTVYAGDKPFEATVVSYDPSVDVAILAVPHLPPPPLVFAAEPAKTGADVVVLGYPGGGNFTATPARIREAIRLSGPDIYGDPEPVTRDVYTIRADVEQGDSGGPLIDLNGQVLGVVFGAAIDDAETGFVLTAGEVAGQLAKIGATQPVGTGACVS
MazF activator: activators of E. coli MazEF toxin-antitoxin RNase; actives 0.32% (n = 350,000); activation, % at 20 µM; FAM/BHQ RNA-DNA oligo cleavage fluorescence, 5 h; P0AE70; in the data active means activation above about 50%
Mtb UGM inh: inhibitors of M. tuberculosis UDP-galactopyranose mutase. purified UGM, fluorescence polarization probe displacement. inhibition, % at 10 µM. actives 0.06% (n = 320,000); in the data active means inhibition above about 10%, passing the limit was not always enough; inconclusive means no clear call, values can overlap the other calls
BH1578 lux ind: inducers of Vibrio cholerae quorum light production without autoinducers | V. cholerae BH1578 lux reporter, luminescence, 6 h | activation, % at 18.7 µM | actives 0.16% (n = 350,000) | AID 588436; in the data active means activation mostly above about 9.7%, no sharp cut-off; inconclusive means no clear call, values can overlap the other calls; inactive means mostly below about 3.7%
FadD28 FP inh: inhibitors of Mycobacterium tuberculosis FadD28 bisubstrate binding | FadD28 bisubstrate probe binding, fluorescence polarization | actives 0.22% (n = 360,000) | inhibition, % at 12.5 µM; in the data active means inhibition above about 8.5%, passing the limit was not always enough; inconclusive means no clear call, values can overlap the other calls
Active calls of the source: *; i = inactive; ? = inconclusive; · = no result given; + = active, no number. This is a sample that favours compounds with a hit; in the whole collection about 0.74% have one here.

SMILES	Mtb betalactam	Rv3671c protease	MazF activator	Mtb UGM inh	BH1578 lux ind	FadD28 FP inh
Cc1cc(NC(=O)CCC(=O)N(Cc2ccco2)C(C(=O)NC2CCCC2)c2ccccc2C)no1 (stereo not given)	-5	-4	55*	-1	7	-1
CCCCN1CCC(=O)C(C(=O)OCC)=C1C(=O)OCC	·	·	0	·	i	0
O=C(O)c1ccc2c(c1)C1C(Cl)C(Sc3ccccc3[N+](=O)[O-])CC1C(c1cccc([N+](=O)[O-])c1)N2 (stereo not given)	·	·	0	·	0	43*
Clc1ccc(C(Cn2ccnc2)OCc2c(Cl)cccc2Cl)c(Cl)c1 (stereo not given)	97	-7	-15	-1	i	-6
COc1cc2c3nnc(-c4ccccc4)c-3cn(Cc3ccc(F)cc3)c2cc1OC	62	-4	-21	5	0	-7
O=C(O)c1cc(-c2ccc(/C=C3\NC(=O)N(c4ccc(Cl)cc4)C3=O)o2)ccc1Cl	1	5	-3	1	0	10*
CCc1cccc(NC(=O)COC(=O)/C=C/c2cccs2)c1	43	-8	3	6	1	20*
COc1ccccc1NS(=O)(=O)c1ccc(N/N=C/c2ccccc2OCC(=O)O)c([N+](=O)[O-])c1	-1	17	-6	2	1	19*
Cc1cccc(C(=O)OCC(=O)N2c3ccccc3CC2C)c1C (stereo not given)	·	·	1	·	0	-4
O=C(c1ccc(S(=O)(=O)N2CCOCC2)cc1)N1CCc2ccccc21	-7	2	10	-2	0	-1
O=c1c([N+](=O)[O-])c(N2CCCCC2)c2ccccc2n1-c1ccccc1	6	0	-3	0	+	1
COc1cccc(OC)c1C(=O)Nc1ccc2c3c(cccc13)CC2	99	1	39	0	17*	1
NC(=O)c1cc(-c2csc(NCCc3ccccc3)n2)ccc1O	3	15	-6	2	0	15*
O=C(O)c1ccccc1C1=Nc2ccc(O)cc2Oc2cc(O)ccc21	-4	20	i	14*	1	-1
O=C(O)CCN1C(=O)/C(=C\c2ccc(-c3nc4ccccc4s3)o2)SC1=S	16	-4	-10	-1	i	20*
COc1ccc(CCNc2cc(N3CCN(C(=O)c4ccc(C)cc4)CC3)ccc2[N+](=O)[O-])cc1OC	-2	43*	·	-2	·	·
COc1ccc(N=c2oc3c(OC)cccc3cc2C(=O)NCc2ccco2)c(OC)c1	-1	-4	65*	3	-6	0
O=C(Nc1ccccc1)c1sc(Cl)nc1-c1ccccc1	-7	-7	12	-3	0	1
O=C(O)c1cccc2c1NC(c1cccc([N+](=O)[O-])c1)C1CC(Sc3ccccc3[N+](=O)[O-])C(Cl)C21 (stereo not given)	·	·	-11	·	0	?
N#Cc1ccc(C(=O)N2CCCCC2c2cc(C(=O)NCc3ccccc3)no2)cc1 (stereo not given)	·	·	·	·	i	-7
C/C=C1\NC(=O)[C@H](CC(N)=O)N(C)C(=O)C([C@@H](C)O)NC(=O)C(CCCc2ccc(OC)cc2)NC(=O)[C@H](C(C)C)NC(=O)/C(=C\C)NC(=O)[C@H](O)[C@@H](C[C@@H](O)CCCCCCC)NC(=O)[C@H](C)NC(=O)CN(C)C(=O)[C@H](CCC(N)=O)NC1=O (stereo not given in full)	·	·	-2	·	i	11*
Cc1cccc2cc3c(N)c(C(=O)N4CCc5ccccc54)sc3nc12	10	-5	86*	2	0	0
Cc1cnc(C(=O)OCc2csc(CC(=O)Nc3ccccc3C)n2)cn1	-5	-12	7	-2	i	-1
CC(c1ccccc1)C(NC(=O)OCC1c2ccccc2-c2ccccc21)C(=O)O (stereo not given)	1	-3	1	-1	1	-2
Cc1cccc(OCC(=O)N/N=C\c2cn(C)c3ccccc23)c1	34	-8	-5	0	1	41*
SMILES	Mtb betalactam	Rv3671c protease	MazF activator	Mtb UGM inh	BH1578 lux ind	FadD28 FP inh
CCc1cc(C(=O)c2ccc(OC)cc2)c(N)s1	0	6	3	1	0	1
COc1ccc2ccccc2c1/C=N/NC(=O)c1cccc(Br)c1	·	-16	2	-2	0	0
CC1=C(C(=O)Nc2cc(C(=O)N3CCN(c4ccc(Cl)cc4)CC3)ccc2C)SCCO1	·	·	2	·	-6	2
O=C(/C=C/c1ccccc1)CC(=O)c1ccccc1O	92	2	55*	-2	0	-2
O=C(C1=NN(c2ccccc2)C2C(=O)N(c3ccc(Cl)cc3)C(=O)C12)c1ccccc1 (stereo not given)	4	-15	-182	15*	0	0
COc1ccccc1CN=c1c([N+](=O)[O-])nn(-c2ccc3c(c2)OCCO3)n1O	94	-2	11	-1	0	1
